For 40 molecules, Potency and viability change, negative = cytotoxic results are on record in PubChem BioAssay (Tox21).

Results filed as inconclusive are left out. A call without a number means that no potency is given here. Calls of active or inactive are those of the source. Calls come from the whole dose curve; as a rule, active = well fitted cell-killing curve with a large enough effect in the repeat runs; inconclusive = weak or mixed curves, or effect the other way; inactive = flat fitted curve, though single readings scatter.
Potency is the fitted concentration of half-maximal effect.

The experiment in a line: qHTS assay to identify small molecule agonists of the constitutive androstane receptor (CAR) signaling pathway - cell viability counter screen (AID 1224836). Note: nearly all actives have a fitted effect of over 45% in size. The conditions noted are these: HepG2-CYP2B6-hCAR viability, CellTiter-Fluor, 23 h, PK11195 added to every well; series mostly up to 92.4 µM. An excerpt: U.S. Tox21 Program National Center for Advancing Translational Sciences [NCATS] NIH Chemical Genomics Center [NCGC] U.S. Environmental Protection Agency [EPA] National Institutes of Environmental Health Sciences [NIEHS] National Toxicology Program [NTP] U.S. Food and Drug Administration [FDA] Tox21 Assay Overview: The constitutive androstane receptor (CAR) is a nuclear receptor which regulates multiple drug metabolizing enzymes (DMEs) and transporters. Activating CAR will generally increase the transcription and subsequent translation of CYP2B6 and CYP3A4. These two DMEs represent about 50% of the drug metabolizing potential in the body. […] Recently, there have also been studies performed indicating CARs role in energy metabolism and cancer therapy. Therefore, inducing CARs activity could have a potential effect on diabetes and cancer. Identifying environmental toxins and compounds which modulate CAR, through the use of the Tox21 10K compound collection, will be an important step in determining the toxicity and potential therapeutic effects these factors will have on the human body. To differentiate true CAR agonists from cytotoxic substances, the assay is multiplexed with a cell viability assay.
Tox21 Assay Protocol Summary: A double-stable (hCAR and CYP2B6-2.2kb) transfected cell line, derived from human hepatoma (HepG2) cells, was utilized for the duration of the quantitative high-throughput screens. The HepG2-CYP2B6-hCAR cells were dispensed at 2500 cells/4 uL/well in 1536-well white solid bottom plates using a Multidrop Combi. After the assay plates were incubated at 37 C/5% CO2 for 4 hrs, 23 nL of compounds at 15 concentrations (from 5-48 columns) or positive control (from 1 to 4 columns) were transferred to the assay plates using a Pintool station. One uL of PK11195 (final concentration = 0.75 uM) was added, using a Flying Reagent Dispenser, inside each well. After a 23 hr incubation period at 37 C/5% CO2, 1 uL of CellTiter-Fluor reagent was added into each well of the assay plates using a Flying Reagent Dispenser. The fluorescence intensity in the plates was then measured using a ViewLux plate reader.
(qHTS replaces the single test concentration by a dilution series.)
In the case of `NNc1nc(-c2ccc([N+](=O)[O-])cc2)cs1`, the Potency was 54.5 µM (active).

Consider `C/C=C(\C)C(=O)OCc1ccccc1`, for which the Potency entry is “inactive”. Regarding `O=c1c(-c2ccccc2)c1-c1ccccc1`, the Potency entry is “inactive”.

`O=[N+]([O-])c1cc([N+](=O)[O-])c2ccc(S(=O)(=O)O)cc2c1O`: the Potency was 27.1 µM (active). For `CC[C@H]1O[C@]2(CC[C@@H]1C)C[C@@H]1C[C@@H](C/C=C(\C)C[C@@H](C)/C=C/C=C3\CO[C@@H]4[C@H](O)C(C)=C[C@@H](C(=O)O1)[C@]34O)O2`, the Potency is 68 µM (active). Consider `O=C(O)c1c(Cl)cccc1Cl`, for which the Potency result was “inactive”.

Take `CC(=O)SC[C@@H](Cc1ccccc1)C(=O)NCC(=O)OCc1ccccc1`: the Potency entry was “inactive”. As for `O=C(OC[C@H]1O[C@@H](OC(=O)c2cc(O)c(O)c(OC(=O)c3cc(O)c(O)c(O)c3)c2)[C@H](OC(=O)c2cc(O)c(O)c(OC(=O)c3cc(O)c(O)c(O)c3)c2)[C@@H](OC(=O)c2cc(O)c(O)c(OC(=O)c3cc(O)c(O)c(O)c3)c2)[C@@H]1OC(=O)c1cc(O)c(O)c(OC(=O)c2cc(O)c(O)c(O)c2)c1)c1cc(O)c(O)c(OC(=O)c2cc(O)c(O)c(O)c2)c1`, the viability change, negative = cytotoxic was -11.1% [at 19 µM] (inactive). Regarding `CN(C/C=C/C#CC(C)(C)C)Cc1cccc2ccccc12`, the Potency result was “inactive”. Take `CCCCCCCCNC(C)C(O)c1ccc(SC(C)C)cc1` (stereo not given): the Potency was 29.8 µM (active). Consider `O=c1[nH]sc2cc(Cl)ccc12`, for which the Potency entry is “inactive”. Consider `O=C(OCC1CO1)C1CCCCC1C(=O)OCC1CO1` (stereo not given), for which the Potency result is “inactive”. Same read-out and setting: then `Oc1cccc(-c2c3nc(c(-c4cccc(O)c4)c4ccc([nH]4)c(-c4cccc(O)c4)c4nc(c(-c5cccc(O)c5)c5ccc2[nH]5)CC4)C=C3)c1`, with 5.96 µM (active). The same measure, in the same setting: the same measure for `CC(C)=CCOc1ccc(/C=C/C(=O)c2ccc(OCC=C(C)C)cc2OCC(=O)O)cc1`: “inactive”. Consider `N#CSc1ccc(N)c([N+](=O)[O-])c1`, for which the Potency was 48.9 µM (active). For `CC(C)(C)CC(C)(C)c1ccc(OCCOCC[N+](C)(C)Cc2ccccc2)cc1`, the Potency result is “inactive”. On to `Nc1c2ccccc2nc2ccccc12`, for which the Potency result is “inactive”. Turning to `O=S1(=O)CC(Cl)(Cl)C(Cl)(Cl)C1`, the Potency is 12.2 µM (active). Same read-out and setting: then `CCCCCCCCCCn1cc[n+](CCCCCCCCCC)c1C`, with 30.7 µM (active); and `CCCCCCCCS(=O)C(C)Cc1ccc2c(c1)OCO2` (stereo not given), with “inactive”. In the case of `CN(C)c1ccc(C2(c3ccc(N(C)C)cc3)OC(=O)c3cc(N(C)C)ccc32)cc1`, the Potency result is “inactive”.

Take `CCOC(=O)O[C@]1(C(=O)OCCl)CC[C@H]2[C@@H]3CCC4=CC(=O)C=C[C@]4(C)[C@H]3[C@@H](O)C[C@@]21C`: the Potency result was “inactive”. On the same count and under the same terms, then `Oc1ccc2c(c1)-c1ccccc1C2`, with “inactive”. As to `O=C(O)c1cc(O)c2c(c1)C(=O)c1cccc(O)c1C2=O`, the Potency entry was “inactive”. Regarding `CC(=O)N1CCN(c2ccc(OC[C@H]3CO[C@](Cn4ccnc4)(c4ccc(Cl)cc4Cl)O3)cc2)CC1`, the Potency was 48.6 µM (active). For the molecule `CCCCCCCCOC(=O)c1ccc(O)cc1`, the Potency result is “inactive”. Turning to `Cn1cc(C(=O)[C@@H]2CCc3nc[nH]c3C2)c2ccccc21`, the Potency result is “inactive”. Regarding `CCCCCCOC(=O)c1ccc(O)cc1`, the Potency entry was “inactive”. On the same count and under the same terms, the same measure for `O=[N+]([O-])c1ccccc1Nc1ccccc1`: “inactive”.

Take `CCC(CN)=C(c1ccccc1)c1ccccc1`: the Potency entry was “inactive”. As to `Cc1cc(N)c(S(=O)(=O)O)cc1Cl`, the Potency entry was “inactive”. For `Nc1c(Cl)cc(Cl)cc1Cl`, the Potency result is “inactive”. Turning to `CC(C)(C)c1ccc(C(=O)CCCN2CCC(OC(c3ccccc3)c3ccccc3)CC2)cc1`, the Potency was 29.8 µM (active). Turning to `CCCCCCCC[N+](CCCCCCCC)(CCCCCCCC)CCCCCCCC`, the Potency is 9.67 µM (active). The same measure, in the same setting: then `Oc1cccc2cc3cccc(O)c3c(O)c12`, with “inactive”.

As to `OCc1c[nH]c2ccccc12`, the Potency entry was “inactive”. As to `CC(=O)OCC(C)OC(C)=O` (stereo not given), the Potency entry is “inactive”.

Regarding `CN(C)c1ccc(SC#N)cc1`, the Potency entry is “inactive”. The same measure, in the same setting: the same measure for `Oc1c(Cl)cc(Cl)c2cccnc12`: “inactive”. For `CCC(Cl)C(Cl)C(Cl)CC(Cl)C(Cl)C(C)Cl` (stereo not given), the Potency entry is “inactive”.
